Source: PubChem BioAssay (NCATS)
Inconclusive results are not listed. Entries that show only a call come without a potency. Calls of active or inactive are those of the source. Unless noted, the call rests on the fitted dose curve.

test system: not listed separately; assay: Confirmatory qHTS for activators (rescue) of SARS-CoV-2 Cytopathic Effect (CPE) (AID 1508606); details: Vero E6 SARS-CoV-2 CPE rescue, viability luminescence; series mostly up to 20 µM; further: nearly all actives have a fitted effect of over 70% in size; further: potency means the concentration at half of the fitted maximal effect

| Structure (SMILES) | Potency |
| --- | --- |
| Nc1nc2c(c(N3CC[C@@H](N)C3)n1)CCCc1ccccc1-2 | 10 µM (active) |
| C[C@@H]1C[C@H](N)C[C@H](c2ccncc2NC(=O)c2ccc(F)c(-c3c(F)cccc3F)n2)C1 | 8.91 µM (active) |
| COc1cc2ncnc(Sc3nnc(C)s3)c2cc1OC | 3.98 µM (active) |
| C/C=C(\C)C(=O)O[C@H]1C=C(CO)C(=O)[C@H](OC(C)=O)[C@H]1C(C)C | inactive |
| Cc1cc(C)cc(-c2cnc3cc(Cl)c(-c4cccc(O)c4)cc3c2OCCCN)c1 | inactive |
| C(=N\Nc1nc(Nc2ccccc2)nc(N2CCOCC2)n1)/c1c[nH]c2ccccc12 | 0.0898 µM (active) |
| O=S(=O)(c1cccc2ccccc12)n1ccc2ccc(N3CCN4CCCC4C3)cc21 (centres undefined) | 11.2 µM (active) |
| O=C(O)c1ccc(CCCc2ccc(OCCc3ccc(F)cc3)cc2)o1 | inactive |
| COCCN1CCN(Cc2ccc(-c3n[nH]c4c3C(=O)c3c(NC(=O)NN5CCOCC5)cccc3-4)cc2)CC1 | 2.82 µM (active) |
| COc1ccc(S(=O)(=O)N(CCO)c2ccccc2CN(C)C/C=C/c2ccc(Cl)cc2)cc1 | 10 µM (active) |
| CN(C)C(=O)NC1(c2ccccc2)CCN(CCC[C@]2(c3ccc(Cl)c(Cl)c3)CCCN(C(=O)c3ccccc3)C2)CC1 | inactive |
| c1ccc(-c2cc(CCC3CCNCC3)c3ccccc3n2)cc1 | inactive |
| Cc1nc2ccc(-n3ncc(C(=O)c4cc5ccccc5[nH]4)c3N)cc2[nH]1 | inactive |
| C[C@H]1CC[C@@]2(OC1)O[C@H]1CC3[C@@H]4CC[C@@H]5C[C@@H](O[C@@H]6O[C@H](CO)[C@@H](O[C@@H]7O[C@@H](C)[C@H](O)[C@@H](O)[C@H]7O)[C@H](O)[C@H]6O[C@@H]6O[C@H](CO)[C@@H](O)[C@H](O)[C@H]6O)CC[C@]5(C)C4CC[C@]3(C)[C@H]1[C@@H]2C (some centres undefined) | inactive |
| COc1ccc2cc(-c3cc(-c4cc(Cl)cc(Cl)c4)nn3C(C)c3ccc(C(=O)NCCC(=O)O)cc3)ccc2c1 (centres undefined) | inactive |
| CC(C)c1ccc(NC(=O)C(c2ccccc2)N(C)C(=O)Cc2c[nH]c3ccccc23)cc1 (centres undefined) | 3.55 µM (active) |
| CC(C)C[C@H](NC(=O)[C@H](Cc1ccccc1)NC(=O)OCc1ccccc1)C(=O)C=O | 8.91 µM (active) |
| CC(=O)O[C@@H]1C[C@H](O)[C@@]23CO[C@H](O)[C@]1(C)C2C[C@@H](O)[C@]1(C)C3C(=O)[C@H](OC(C)=O)[C@@]2(C)[C@H](c3ccoc3)C[C@H]3O[C@]321 (some centres undefined) | 1.06 µM (active) |
| Cc1cc(CN)cc(C)c1NC(=O)c1ccc(-c2cc(Cl)ccc2Cl)o1 | 7.94 µM (active) |
| CC1(C)CCC(C)(C)c2cc(C#Cc3ccc(C(=O)O)cc3)ccc21 | inactive |
| OC1CCC(Oc2cccc3cnc(Nc4ccc5nc[nH]c5c4)nc23)CC1 (centres undefined) | 4.47 µM (active) |
| O=S(=O)(NCC1CC1)c1ccc(Nc2nccc(N3CCCc4cc(O)ccc43)n2)cc1 | 0.794 µM (active) |
| Cn1c(NC[C@@H](N)Cc2ccccc2)nc(-c2ccncc2)c(-c2ccc3ccccc3c2)c1=O | 6.31 µM (active) |
| COc1cc(N2CCN(C)CC2)ccc1Nc1nccc(-c2cn(C)c3cnccc23)n1 | 8.91 µM (active) |
| CN(CCCNC(=O)c1ccc2nc3c(c(Cl)c2c1)CCCC3)Cc1ccccc1 | 7.08 µM (active) |
| Cc1nc(Nc2cnn(C3CCNCC3)c2)nc2c1N(C)C(=O)c1cc3ccccc3cc1N2C | 10 µM (active) |
| COc1ccc(CNC(=O)Nc2ncc([N+](=O)[O-])s2)cc1 | 7.94 µM (active) |
| O=C(O)/C=C/c1ccc(-c2ccc(O)c(C34CC5CC(CC(C5)C3)C4)c2)cc1 | inactive |
| CC(C)(O)CNc1ncc(-c2ccnc(Nc3ccncc3)n2)c(CC2CC2)n1 | 1.12 µM (active) |
| CC(=O)O/N=C1\C(=O)N(Cc2cc(Cl)ccc2Cl)c2ccc(Cl)cc21 | 7.94 µM (active) |

target: Calcium and integrin-binding protein 1 (Homo sapiens) (UniProt Q99828); assay: Primary qHTS for Identification of Calcium Integrin Binding Protein 1 (CIB1) Competitor (AID 1508620; active means well fitted inhibition curve with a large enough effect;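 further: GST tagged CIB1 binding a fluorescein labelled alphaIIb integrin peptide tracer; top concentration of the series differs between compounds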); details: CIB1-GST / FITC-alphaIIb peptide fluorescence polarization; series mostly up to 114 µM
How it was run: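 Fluorescence polarization competition: CIB1-GST (1 uM final) preincubated with compound 15 min at room temperature, then FITC-labeled alphaIIb peptide (100 nM final) added for another 15 min. Polarization read at Ex 480/Em 540.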

Chain of Calcium and integrin-binding protein 1 (Homo sapiens) (Q99828 whole entry, looked up): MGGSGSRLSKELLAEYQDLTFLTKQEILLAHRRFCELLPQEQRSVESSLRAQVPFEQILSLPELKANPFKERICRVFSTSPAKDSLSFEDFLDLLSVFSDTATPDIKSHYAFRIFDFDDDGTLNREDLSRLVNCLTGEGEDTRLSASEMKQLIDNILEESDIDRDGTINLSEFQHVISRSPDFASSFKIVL

| Structure (SMILES) | outcome |
| --- | --- |
| CCOc1ccc(CCNC(=O)c2cc3ccncc3n2Cc2cccc(C)c2)cc1OCC | inactive |
| O=S(=O)(Nc1ccccc1)c1ccc(NCc2ccc(Br)cc2O)cc1 | inactive |
| O=C1CCCC2=C1C(c1[nH]ncc1Cl)N=C(Nc1nc3ccc(F)cc3o1)N2 (centres undefined) | inactive |
| Cc1nn2c(=O)cc(N3CCNCC3)nc2s1 | inactive |

test system: not listed separately; assay: Cytotoxicity counterscreen for inhibitors of SARS-CoV-2 cell entry (AID 1645845); details: cell viability (SARS-CoV-2 entry assay cells); series mostly up to 57.1 µM; further: nearly all actives have a fitted effect of over 50% in size; further: potency means the concentration at half of the fitted maximal effect
How it was run: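 After a 15 min room-temperature ATPLite 1step step, luminescence reflected ATP remaining in HEK293-ACE2 cells exposed to compound for 1 h plus 48 h at 37 C, with percent activity set by cell and no-cell controls.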

| Structure (SMILES) | Potency |
| --- | --- |
| O=C1NC(=O)/C(=C\c2ccc(-c3ccc(F)cc3)o2)S1 | inactive |
| O=C(O)c1ccc(CCCc2ccc(OCCc3ccc(F)cc3)cc2)o1 | inactive |
| COCCNCc1ccc(-c2cc3nccc(Oc4ccc(NC(=O)C5(C(=O)Nc6ccc(F)cc6)CC5)cc4F)c3s2)nc1 | inactive |
| c1ccc(-c2cc(CCC3CCNCC3)c3ccccc3n2)cc1 | inactive |
| CC(C)C[C@H](NC(=O)[C@H](Cc1ccccc1)NC(=O)OCc1ccccc1)C(=O)C=O | inactive |
| Cn1c(NC[C@@H](N)Cc2ccccc2)nc(-c2ccncc2)c(-c2ccc3ccccc3c2)c1=O | inactive |
| COc1cc(N2CCN(C)CC2)ccc1Nc1nccc(-c2cn(C)c3cnccc23)n1 | inactive |
| CC(C)(O)CNc1ncc(-c2ccnc(Nc3ccncc3)n2)c(CC2CC2)n1 | 25.1 µM (active) |
| Nc1nc(Nc2ccc3c(c2)CC[C@@H](N2CCCC2)CC3)nn1-c1cc2c(nn1)-c1ccccc1CCC2 | inactive |
| CC(=O)O/N=C1\C(=O)N(Cc2cc(Cl)ccc2Cl)c2ccc(Cl)cc21 | inactive |
